Structures are written as SMILES. Activity calls are given as the source filed them. Calls follow the shape of the full dose curve.

For this assay the following is noted: Ebola virus entry reporter assay, ratio channel.
As to `COC(=O)Nc1nc2ccc(C(=O)c3cccs3)cc2[nH]1`, the AC50 (commonly the midpoint of the concentration-response curve, whichever way the signal moves) is 0.544 µM (active).

For the compound `CN1CCN(CCCN2c3ccccc3Sc3ccc(C(F)(F)F)cc32)CC1`, the AC50 is 2.73 µM (active).

In the case of `CCCCc1oc2ccc(NS(C)(=O)=O)cc2c1C(=O)c1ccc(OCCCN(CCCC)CCCC)cc1`, the concentration at half-maximal activity (AC50) is 2.43 µM (active).

In the case of `COC(=O)Nc1nc2ccc(C(=O)c3ccccc3)cc2[nH]1`, the AC50 was 3.43 µM (active).

For `NCCCC(O)(P(=O)(O)O)P(=O)(O)O`, the result was inactive.

On to `CN(C)CCOc1ccc(/C(=C(/CCCl)c2ccccc2)c2ccccc2)cc1`, for which the AC50 is 1.09 µM (active).

On to `C[C@@H]1O[C@@H](O[C@H]2CC[C@@]3(C)[C@H](CC[C@@H]4[C@H]3C[C@@H](O)[C@]3(C)[C@@H](C5=CC(=O)OC5)CC[C@]43O)C2)C[C@H](O)[C@@H]1O[C@H]1C[C@H](O)[C@H](O[C@H]2C[C@H](O)[C@@H](O)[C@@H](C)O2)[C@H](C)O1` (stereo in doubt), for which the AC50 is 1.4 µM (active).

`CC[C@]1(O)C[C@@H]2CN(CCc3c([nH]c4ccccc34)[C@@](C(=O)OC)(c3cc4c(cc3OC)N(C)[C@H]3[C@@](O)(C(=O)OC)[C@H](OC(C)=O)[C@]5(CC)C=CCN6CC[C@]43[C@@H]65)C2)C1`: the AC50 is 0.122 µM (active).

On to `CCCNCC(O)COc1ccccc1C(=O)CCc1ccccc1` (centres undefined), for which the AC50 is 8.63 µM (active).

On to `CCN(CC)CCNC(=O)c1c(C)[nH]c(/C=C2\C(=O)Nc3ccc(F)cc32)c1C`, for which the AC50 was 1.53 µM (active).

Turning to `COc1cccc2c1C(=O)c1c(O)c3c(c(O)c1C2=O)C[C@@](O)(C(C)=O)C[C@H]3O[C@H]1C[C@H](N)[C@H](O)[C@H](C)O1`, the AC50 was 2.73 µM (active).

With `CN(C)CCCN1c2ccccc2CCc2ccc(Cl)cc21`, the AC50 was 5.44 µM (active).

For `CCC1=C[C@@H]2CN(C1)Cc1c([nH]c3ccccc13)[C@@](C(=O)OC)(c1cc3c(cc1OC)N(C)[C@H]1[C@@](O)(C(=O)OC)[C@H](OC(C)=O)[C@]4(CC)C=CCN5CC[C@]31[C@@H]54)C2`, the AC50 was 0.0863 µM (active).

For the compound `CO[C@H]1C[C@@H]2CC[C@@H](C)[C@@](O)(O2)C(=O)C(=O)N2CCCC[C@@H]2C(=O)O[C@H]([C@H](C)C[C@@H]2CC[C@H](OCCO)[C@H](OC)C2)CC(=O)[C@H](C)C=C(C)[C@@H](O)[C@@H](OC)C(=O)[C@H](C)C[C@H](C)C=CC=CC=C1C`, the result was inactive.

Take `CN1[C@@H]2CC[C@H]1CC(OC(c1ccccc1)c1ccccc1)C2` (some centres undefined): the AC50 was 3.85 µM (active).

As for `CO[C@H]1C[C@@H]2CC[C@@H](C)[C@@](O)(O2)C(=O)C(=O)N2CCCC[C@@H]2C(=O)O[C@H]([C@@H](C)C[C@@H]2CC[C@H](O)[C@H](OC)C2)CC(=O)[C@H](C)C=C(C)[C@@H](O)[C@@H](OC)C(=O)[C@H](C)C[C@H](C)C=CC=CC=C1C`, the outcome was inactive.

Consider `CC[C@H]1OC(=O)[C@H](C)[C@@H](O[C@H]2C[C@@](C)(OC)[C@@H](O)[C@H](C)O2)C(C)[C@@H](O[C@@H]2O[C@H](C)C[C@H](N(C)C)[C@@H]2O)[C@](C)(OC)C[C@@H](C)C(=O)[C@H](C)[C@@H](O)[C@]1(C)O` (some centres undefined), for which the AC50 was 4.85 µM (active).

As to `CN1CCC[C@@H]1CCO[C@](C)(c1ccccc1)c1ccc(Cl)cc1`, the AC50 is 1.53 µM (active).

In the case of `CC[C@H]1OC(=O)[C@H](C)[C@@H](O[C@H]2C[C@@](C)(OC)[C@@H](O)[C@H](C)O2)[C@H](C)[C@@H](O[C@@H]2O[C@H](C)C[C@H](N(C)C)[C@@H]2O)[C@](C)(O)C[C@@H](C)CN(C)[C@H](C)[C@@H](O)[C@]1(C)O`, the AC50 was 3.06 µM (active).

As for `Cc1nnc(C(C)C)n1C1C[C@H]2CC[C@@H](C1)N2CC[C@H](NC(=O)C1CCC(F)(F)CC1)c1ccccc1` (some centres undefined), the result was inactive.

On to `COC1=CC(=O)C[C@@H](C)[C@]12Oc1c(Cl)c(OC)cc(OC)c1C2=O`, for which the result was inactive.

Turning to `CCCSc1ccc2nc(NC(=O)OC)[nH]c2c1`, the AC50 was 4.32 µM (active).

With `CC[C@]1(O)C[C@H]2CN(CCc3c([nH]c4ccccc34)[C@@](C(=O)OC)(c3cc4c(cc3OC)N(C=O)[C@H]3[C@@](O)(C(=O)OC)[C@H](OC(C)=O)[C@]5(CC)C=CCN6CC[C@]43[C@@H]65)C2)C1`, the AC50 was 0.137 µM (active).

With `C[C@]12CC[C@@H]3c4ccc(O)cc4C[C@@H](CCCCCCCCCS(=O)CCCC(F)(F)C(F)(F)F)[C@H]3[C@@H]1CC[C@@H]2O` (some centres undefined), the outcome was inactive.

(Values after PubChem BioAssay AID1117313 (National Center for Advancing Translational Sciences (NCATS), 2015).)
